# Measured values from the supplement of paper PMC6555819.
# What was measured:
# Experiment in all cases: PBM binding z-score (relative to random genomic background probes); higher = stronger binding; sequences stand for … in GC…GCGATTGACAGCGTAGAATGAAGG
# [1] = tested on: RARb homodimer (NR concentration 270 nM)
# How it was run: (§1)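 Random background probes are the reference for binding z-scores. These scores derive from regression-normalized fluorescence on custom Agilent 4×180K protein-binding microarrays incubated 1 h with ligand-free nuclear receptor dimers. Binding was detected with antibodies against each partner (one per run).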
# [2] = tested on: RARg:RXRa (NR concentration 270 nM, RXRa partner concentration 90 nM)
# How it was run: as §1
# [3] = tested on: RARg homodimer (NR concentration 270 nM)
# How it was run: as §1
# [4] = tested on: RXRa DBDmut IVT, anti-RXR (DBD mutation: RXRa K156A/R161A, NR concentration 90 nM)
# How it was run: as §1
# [5] = tested on: RXRa homodimer (NR concentration 180 nM)
# How it was run: as §1
# [6] = tested on: THRa:RXRa (NR concentration 90 nM, RXRa partner concentration 90 nM)
# How it was run: as §1
# [7] = tested on: THRa homodimer (NR concentration 90 nM)
# How it was run: as §1
# [8] = tested on: VDR homodimer (NR concentration 270 nM)
# How it was run: as §1
Sequence,PBM binding z-score [1],PBM binding z-score [2],PBM binding z-score [3],PBM binding z-score [4],PBM binding z-score [5],PBM binding z-score [6],PBM binding z-score [7],PBM binding z-score [8]
CAGCGTAGGTCAGGGCCAGTATAGGAGGAACGTT,2.49,3.4,4.22,-0.29,2.04,1.24,-0.0112,-0.494
AAATGTAGGTTAGCTGGGGTCATTCAGACTAGGC,3.76,4.06,2.95,1.87,5.4,5.36,3.23,5.33
AGAATGAGGTTATTAAGATCAGGGCATTGCGGTC,1.67,1.47,1.12,2.13,2.02,2.61,1.18,1.74
CCGACAGGGGCATAAGGTTACCATAAGCCAGCCC,2.13,2.36,1.62,0.428,2.01,2.43,1.43,0.293
CGTCCTAGGTCAAAGGTCAGTGAAGAGATGACGG,4.99,7.97,7.18,2.25,9.16,4.54,1.39,1.24
GCTAGCAGGCCATTTGGGTCACTGAATGACGGGC,1.94,0.989,1.4,0.125,0.735,1.95,0.65,0.43
CAAACTAGGTCAAGGTCATAGTCGGTTTGTGCCA,4.91,5.78,6.44,2.95,5.54,4.38,3.83,4.29
GCTTGTAGATCATGGTTAAGAAAGACTAAGCTAA,-0.707,-0.198,-0.267,0.0641,-0.538,-0.389,-0.737,-0.385
TCTTGTAGATCAAAGGATAAGAAAGCCGAAGCCT,-1.11,-0.0685,-0.196,0.579,0.0933,-0.444,-0.847,-0.298
TCATATAGCTAAACAGGTGAAAGTCCGTAAGTTA,0.282,0.0319,-0.0908,0.797,0.266,0.318,-0.358,0.105
CGAACTAGGTGAGAACAGGACAGTGAAGGATGAT,0.34,0.567,0.579,0.0565,0.458,1.21,0.0768,0.286
CGTCAAAGTTGAAGGTAACGTAACAGAAAGCAGC,0.588,0.945,1.11,0.128,0.848,0.402,-0.078,-0.0561
GGAACCAGGGCAAGTTGATAGCAGAGTTTGATGG,1.71,1.17,1.52,1.85,0.254,1,1.21,0.898
TTACCAAGGTGAAGGGTCGTTGATGCACGCCTTG,1.79,2.19,1.14,0.00143,3.13,2.35,0.598,1.16
TTACCAAGGTGAAGGTCGTAGATCCCTCTGTAGA,1.43,1.13,1.04,-0.566,1.66,2.19,0.633,0.348
ATATGTAGGTTAAGGGTCACTCAGGTTGGTTCGC,4.35,4.99,4,1.82,6.33,3.59,2.01,3.47
CGTCCAAGGTCATAGAAGGTCAGTGAAGACAGAT,5.56,6.7,7.06,4.03,6.78,5.07,2.62,4
ATGTCTAGGTAAAGATAGTTCAGTGAATGCAAAT,0.94,0.598,0.794,-0.0644,0.151,0.506,-0.0958,0.431
ACTAGTTGGTCAGCTGAGGTCAAACACAATTCGG,4.23,4.33,3.72,1.72,4.56,4.9,4.87,3.66

Sequence,PBM binding z-score [1],PBM binding z-score [2],PBM binding z-score [3],PBM binding z-score [4],PBM binding z-score [5],PBM binding z-score [6],PBM binding z-score [7],PBM binding z-score [8]
CCTACTGGGCCAAAAAGGTCATTGAGGCCGATAA,4.37,4.72,4.17,0.821,4.63,3.4,0.793,3.39
CGTCCAAGGTCAATGCTAGGACAGTGAAAGCATT,4.05,5.76,5.95,3.01,4.3,4.3,2.32,2.24
TGAATGAGGTTATAAGATCAGGGAACGTTGCAAA,0.0745,1.3,0.836,0.756,1.86,1.71,-0.0262,0.362
CGTCAAAGTTCAAGGTAACGGAACAGAAAGCAGC,3.7,5.46,6.41,4.07,4.74,2.84,1.14,2.84
ACTTACGGATCAACGAGGTTATAGCACGCGTATA,0.98,0.642,0.684,0.778,1.46,1.83,0.943,1.39
ACTAGCAGACCAAGGGTCACTCAAGATTAGTCCG,3.58,3.6,3.3,0.335,3.57,2.42,-0.116,1.2
TAGCCTAGGTCATTCAGGGGACAGTATAGAAAGC,3.89,6.43,4.2,2.35,2.9,3.75,1.54,1.66
TCTATTAGTTGAAGGGCAACGGACGAGTCCGTTT,1.19,0.697,0.572,1.53,0.756,0.343,0.0596,1.98
GCTAGTTGGTCAGTAAAAGGTCAGACACCGGTCG,4.8,4.68,4.27,0.252,3.55,2.64,0.737,0.607
GGAACGAGGGCATTCTAGTTGATAGCATGGCGAT,0.668,0.971,1.39,3.36,0.575,2.54,-0.282,2.43
TCTTCTAGATCAGCAGGTTAAGAAAGCTGGCCAA,-0.301,0.12,0.0708,0.571,0.331,0.17,-0.696,-0.431
ATCTCTAGGTAAGAATCAGTTCAGTGAAGAACGC,0.542,0.529,0.6,0.634,0.2,0.888,0.68,1.52
CCTAGTTGGTCAGGAGGTTACACACCGGATATGA,1.49,1.67,1.33,0.179,1.3,1.03,0.918,0.702
ACTATTAGTTGACTTGGGGCAACCGATACGACGC,0.856,0.552,0.701,0.839,0.366,1.29,0.534,0.357
ATCTCTAGGTAAAAATTCAGTGAATCCCGAGGAT,-0.367,0.604,0.58,-0.329,0.184,0.19,-0.0698,-0.0746
TAAGACAGGTGAAGGTAACTCAGGTACGCAGTCG,0.812,0.869,0.994,-0.391,0.793,1.48,0.449,0.487
GTACCACGGTGAATAGGTCGTTGATGAGTAGGCG,0.859,0.755,0.261,-0.3,0.707,0.209,-0.565,0.098
TCATGTAGGTAAAGGTGAAAGTCGAACGATATGA,1.61,1.69,1.37,0.705,1.91,1.28,0.0244,0.443
ATCTCTAGGTAAAGATAGTTCAGTGAGTGCAAAT,1.5,0.634,0.838,0.341,0.157,1.1,0.522,4.13

Sequence,PBM binding z-score [1],PBM binding z-score [2],PBM binding z-score [3],PBM binding z-score [4],PBM binding z-score [5],PBM binding z-score [6],PBM binding z-score [7],PBM binding z-score [8]
TCTGCTAGGTAAACGATGGTCAGCTAATCTGCTA,-0.48,-0.193,-0.441,-0.148,0.132,-0.11,-1.01,-0.963
CCAGACAGCTGAAAGGTAACTCAGTCTGGTACGC,-0.175,-0.0986,-0.184,0.0606,0.212,0.0566,-0.51,-0.0523
AATACATGGTCACTAGGCCAGAGTAGGTACGAAT,0.707,0.578,1.01,-0.405,0.58,-0.00579,-0.302,0.15
GGAACGAGGGCCTTCGAGTTGATAGCATGGCGAT,-1.03,-0.45,-0.368,0.207,-0.125,0.262,-1.24,-0.335
AGAATGATGTTAAGATCAGGGAAACAGAATACAT,-0.787,0.187,0.295,-0.58,0.00873,-0.153,-0.703,-0.555
ATCGATAGGTCGACGAGGTGAGTATACACCGTTT,0.959,1.8,1.82,0.0347,1.67,2.59,0.488,0.231
GCGACTGGAGCATCAGCAGGTTACCATAACTTAA,-0.0503,-0.127,-0.161,-0.526,0.0977,0.179,-0.37,-0.639
AGAACGAGGGCAATGAGTTGATGGCACGGGTGGC,1.11,0.928,1.54,1.36,0.636,0.857,-0.205,2.62
GGAACGAGGGCAAGTTGATAGAAGAGTTTGATGG,1.5,1.55,2.06,2.22,0.775,1.2,0.164,1.7
TCTATTAGTCGAAGGGCAACCGACGAGTCCGTTT,1.15,0.394,0.638,1.56,0.534,0.187,-0.0492,1.35
AGAATGAGGTTACCAAAGATCAGGAAAACGCTTG,0.544,2.13,1.58,1.15,2.56,2.88,0.443,0.0267
ATCTCTAGGTATCAAGTTCAGTGAAAGAGAGGAC,1.89,1.07,1.17,1.34,0.64,1.03,0.846,2.79
ATATGTAGGTTAATGGTCATTCAGGTTGGTTCGC,1.75,1.02,1.11,0.788,1.14,0.905,0.945,1.34
CCTTACGGGTCAAGGTTATAGCGCGGGTGGTACG,3.48,4.83,4.46,1.19,5.01,2.96,0.728,1.52
TCTTGTAGATCAAGCAGGTTAAGAAAGCCTGAGT,0.31,0.0826,-0.299,0.319,0.444,0.331,-0.339,0.113
TGTCAAAATTCAAAGGTAACGTAAGTATCCACAC,0.464,0.501,0.807,-0.417,0.772,1.16,-0.046,0.102
CCTATTAGTTTACCATAAGGGCAACCGAAGCTCG,1.96,1.14,1.1,0.915,0.566,2.06,1.39,1.03
ATAGAAAGGTCGAGGTGAGTATAGAGAAAGGGAA,2.6,4.22,4.22,0.887,4.17,2.93,0.985,0.537
TCATATAGGTAAACGCTAGGTGAAAGTCCGATCT,0.416,0.628,0.523,1.63,0.944,1.52,0.385,0.251
